Measurements from the supplement of paper PMC10849652.
Targets with a hit are over-represented here; the source holds about 8,800 in all. About 0.5% of all pairs of compound and target were hits. A number with no mark means an inactive call.

compound: CC1=C(C=C(C=C1)NC(=O)C2=CC(=CC=C2)N(C)C)NC(=O)C3=CC=C(C=C3)O; assay: log2 fold change, soluble protein after heating vs DMSO (PISA); higher = thermal stabilisation; K562 lysate, 10 uM; active = over 0.2 and 3.5 SD of the protein, either way, in both replicates (recomputed)
Method in brief: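 K562 pellets were dounce-homogenised in PBS pH 7.4 with 1 mM MgCl2, and the crude extract at 1 mg/mL protein was treated with 10 μM compound for 30 min. Aliquots were heated for 3 min across 48°C-58°C, pooled, and brought to 0.5% NP-40 at 4°C; soluble protein was the supernatant after 21,000xg for 90 min. Soluble protein was quantified by TMTpro 16plex LC-MS/MS with channel sums equalised, and reported as log2 fold change in thermal stability against DMSO controls, with values from duplicates.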

Chain of UniProt P28838 (P28838 whole entry, looked up): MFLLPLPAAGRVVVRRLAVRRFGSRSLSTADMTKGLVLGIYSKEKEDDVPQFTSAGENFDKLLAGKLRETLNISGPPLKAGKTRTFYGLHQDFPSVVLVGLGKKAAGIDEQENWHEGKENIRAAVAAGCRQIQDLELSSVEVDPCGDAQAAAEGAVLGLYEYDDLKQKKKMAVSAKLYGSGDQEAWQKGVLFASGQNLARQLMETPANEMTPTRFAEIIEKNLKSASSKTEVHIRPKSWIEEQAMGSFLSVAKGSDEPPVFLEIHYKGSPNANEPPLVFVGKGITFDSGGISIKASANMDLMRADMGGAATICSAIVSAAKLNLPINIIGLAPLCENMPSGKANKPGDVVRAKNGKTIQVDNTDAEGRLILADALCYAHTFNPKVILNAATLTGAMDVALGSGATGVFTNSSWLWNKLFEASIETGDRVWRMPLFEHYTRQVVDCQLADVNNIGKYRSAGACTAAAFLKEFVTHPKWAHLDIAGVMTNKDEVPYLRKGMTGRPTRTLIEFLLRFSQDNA
Chain of UniProt P52732 (P52732 whole entry, looked up): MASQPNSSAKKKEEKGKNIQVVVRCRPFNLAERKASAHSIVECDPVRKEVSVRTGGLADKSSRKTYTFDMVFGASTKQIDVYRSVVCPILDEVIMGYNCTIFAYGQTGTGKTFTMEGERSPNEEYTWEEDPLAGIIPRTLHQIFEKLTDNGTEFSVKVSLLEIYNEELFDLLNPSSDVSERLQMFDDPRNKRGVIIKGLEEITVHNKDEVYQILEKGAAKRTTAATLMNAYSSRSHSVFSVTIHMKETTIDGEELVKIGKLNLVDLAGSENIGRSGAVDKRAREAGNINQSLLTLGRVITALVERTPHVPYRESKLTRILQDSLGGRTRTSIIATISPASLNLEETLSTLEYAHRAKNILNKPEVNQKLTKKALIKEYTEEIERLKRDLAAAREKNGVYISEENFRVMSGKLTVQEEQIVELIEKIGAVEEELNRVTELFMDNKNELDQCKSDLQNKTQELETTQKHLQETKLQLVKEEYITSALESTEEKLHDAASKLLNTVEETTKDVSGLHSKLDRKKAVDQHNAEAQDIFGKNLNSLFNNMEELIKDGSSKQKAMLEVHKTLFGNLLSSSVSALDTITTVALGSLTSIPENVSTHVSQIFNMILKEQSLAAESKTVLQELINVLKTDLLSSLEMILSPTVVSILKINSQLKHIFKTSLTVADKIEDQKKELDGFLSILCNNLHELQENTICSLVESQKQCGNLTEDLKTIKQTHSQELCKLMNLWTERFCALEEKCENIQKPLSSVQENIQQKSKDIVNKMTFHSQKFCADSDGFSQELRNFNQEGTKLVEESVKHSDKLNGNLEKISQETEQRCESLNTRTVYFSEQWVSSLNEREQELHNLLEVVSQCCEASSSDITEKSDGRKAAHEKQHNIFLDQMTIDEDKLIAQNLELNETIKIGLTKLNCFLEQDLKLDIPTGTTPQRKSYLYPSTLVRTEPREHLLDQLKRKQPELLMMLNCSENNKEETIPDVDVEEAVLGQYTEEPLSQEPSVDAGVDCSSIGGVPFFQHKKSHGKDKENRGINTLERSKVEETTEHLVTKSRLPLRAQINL
Chain of UniProt O94822 (O94822 whole entry, looked up): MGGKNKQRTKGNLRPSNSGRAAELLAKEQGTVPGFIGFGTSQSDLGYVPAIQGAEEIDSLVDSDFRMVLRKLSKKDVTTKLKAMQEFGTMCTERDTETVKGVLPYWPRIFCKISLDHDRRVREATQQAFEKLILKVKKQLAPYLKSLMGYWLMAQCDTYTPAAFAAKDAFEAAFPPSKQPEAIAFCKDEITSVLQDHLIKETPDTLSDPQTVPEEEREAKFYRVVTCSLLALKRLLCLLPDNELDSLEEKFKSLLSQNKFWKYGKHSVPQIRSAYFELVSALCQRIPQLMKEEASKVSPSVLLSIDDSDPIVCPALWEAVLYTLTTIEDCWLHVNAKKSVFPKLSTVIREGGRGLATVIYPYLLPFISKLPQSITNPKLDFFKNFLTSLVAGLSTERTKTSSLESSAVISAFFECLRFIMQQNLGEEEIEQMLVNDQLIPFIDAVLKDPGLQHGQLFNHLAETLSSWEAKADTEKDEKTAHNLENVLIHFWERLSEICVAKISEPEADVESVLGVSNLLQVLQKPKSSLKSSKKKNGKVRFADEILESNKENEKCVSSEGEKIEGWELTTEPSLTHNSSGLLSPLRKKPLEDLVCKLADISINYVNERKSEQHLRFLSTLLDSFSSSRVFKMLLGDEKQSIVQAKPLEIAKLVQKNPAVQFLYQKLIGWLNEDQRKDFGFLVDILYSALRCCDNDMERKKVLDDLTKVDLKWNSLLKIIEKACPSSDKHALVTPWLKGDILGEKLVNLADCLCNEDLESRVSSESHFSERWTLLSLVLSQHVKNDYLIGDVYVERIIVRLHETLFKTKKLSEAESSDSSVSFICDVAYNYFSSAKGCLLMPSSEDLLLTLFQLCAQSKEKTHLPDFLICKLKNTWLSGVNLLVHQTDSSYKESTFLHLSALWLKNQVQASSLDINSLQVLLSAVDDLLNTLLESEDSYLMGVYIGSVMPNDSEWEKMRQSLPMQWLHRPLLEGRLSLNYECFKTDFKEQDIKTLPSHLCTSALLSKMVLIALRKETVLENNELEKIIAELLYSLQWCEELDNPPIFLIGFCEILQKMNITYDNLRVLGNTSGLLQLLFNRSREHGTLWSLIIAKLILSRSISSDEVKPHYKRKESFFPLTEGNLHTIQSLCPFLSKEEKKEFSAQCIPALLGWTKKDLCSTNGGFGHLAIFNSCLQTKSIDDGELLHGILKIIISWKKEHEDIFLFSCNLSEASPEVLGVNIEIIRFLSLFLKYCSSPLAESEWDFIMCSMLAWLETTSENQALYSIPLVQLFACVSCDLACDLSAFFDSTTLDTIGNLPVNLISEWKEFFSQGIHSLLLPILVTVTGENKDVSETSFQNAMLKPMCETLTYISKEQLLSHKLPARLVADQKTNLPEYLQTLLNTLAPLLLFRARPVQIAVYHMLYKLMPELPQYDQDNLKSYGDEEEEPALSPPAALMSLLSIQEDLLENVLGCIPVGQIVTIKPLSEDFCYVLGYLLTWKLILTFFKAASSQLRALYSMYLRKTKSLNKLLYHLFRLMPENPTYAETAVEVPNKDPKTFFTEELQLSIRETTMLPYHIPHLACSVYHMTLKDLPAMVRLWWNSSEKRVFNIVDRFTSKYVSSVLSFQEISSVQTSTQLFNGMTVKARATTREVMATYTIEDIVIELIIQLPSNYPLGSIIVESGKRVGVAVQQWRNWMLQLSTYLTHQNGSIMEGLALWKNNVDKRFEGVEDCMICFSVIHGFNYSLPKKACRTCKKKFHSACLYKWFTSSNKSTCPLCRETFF
Chain of UniProt Q15058 (Q15058 whole entry, looked up): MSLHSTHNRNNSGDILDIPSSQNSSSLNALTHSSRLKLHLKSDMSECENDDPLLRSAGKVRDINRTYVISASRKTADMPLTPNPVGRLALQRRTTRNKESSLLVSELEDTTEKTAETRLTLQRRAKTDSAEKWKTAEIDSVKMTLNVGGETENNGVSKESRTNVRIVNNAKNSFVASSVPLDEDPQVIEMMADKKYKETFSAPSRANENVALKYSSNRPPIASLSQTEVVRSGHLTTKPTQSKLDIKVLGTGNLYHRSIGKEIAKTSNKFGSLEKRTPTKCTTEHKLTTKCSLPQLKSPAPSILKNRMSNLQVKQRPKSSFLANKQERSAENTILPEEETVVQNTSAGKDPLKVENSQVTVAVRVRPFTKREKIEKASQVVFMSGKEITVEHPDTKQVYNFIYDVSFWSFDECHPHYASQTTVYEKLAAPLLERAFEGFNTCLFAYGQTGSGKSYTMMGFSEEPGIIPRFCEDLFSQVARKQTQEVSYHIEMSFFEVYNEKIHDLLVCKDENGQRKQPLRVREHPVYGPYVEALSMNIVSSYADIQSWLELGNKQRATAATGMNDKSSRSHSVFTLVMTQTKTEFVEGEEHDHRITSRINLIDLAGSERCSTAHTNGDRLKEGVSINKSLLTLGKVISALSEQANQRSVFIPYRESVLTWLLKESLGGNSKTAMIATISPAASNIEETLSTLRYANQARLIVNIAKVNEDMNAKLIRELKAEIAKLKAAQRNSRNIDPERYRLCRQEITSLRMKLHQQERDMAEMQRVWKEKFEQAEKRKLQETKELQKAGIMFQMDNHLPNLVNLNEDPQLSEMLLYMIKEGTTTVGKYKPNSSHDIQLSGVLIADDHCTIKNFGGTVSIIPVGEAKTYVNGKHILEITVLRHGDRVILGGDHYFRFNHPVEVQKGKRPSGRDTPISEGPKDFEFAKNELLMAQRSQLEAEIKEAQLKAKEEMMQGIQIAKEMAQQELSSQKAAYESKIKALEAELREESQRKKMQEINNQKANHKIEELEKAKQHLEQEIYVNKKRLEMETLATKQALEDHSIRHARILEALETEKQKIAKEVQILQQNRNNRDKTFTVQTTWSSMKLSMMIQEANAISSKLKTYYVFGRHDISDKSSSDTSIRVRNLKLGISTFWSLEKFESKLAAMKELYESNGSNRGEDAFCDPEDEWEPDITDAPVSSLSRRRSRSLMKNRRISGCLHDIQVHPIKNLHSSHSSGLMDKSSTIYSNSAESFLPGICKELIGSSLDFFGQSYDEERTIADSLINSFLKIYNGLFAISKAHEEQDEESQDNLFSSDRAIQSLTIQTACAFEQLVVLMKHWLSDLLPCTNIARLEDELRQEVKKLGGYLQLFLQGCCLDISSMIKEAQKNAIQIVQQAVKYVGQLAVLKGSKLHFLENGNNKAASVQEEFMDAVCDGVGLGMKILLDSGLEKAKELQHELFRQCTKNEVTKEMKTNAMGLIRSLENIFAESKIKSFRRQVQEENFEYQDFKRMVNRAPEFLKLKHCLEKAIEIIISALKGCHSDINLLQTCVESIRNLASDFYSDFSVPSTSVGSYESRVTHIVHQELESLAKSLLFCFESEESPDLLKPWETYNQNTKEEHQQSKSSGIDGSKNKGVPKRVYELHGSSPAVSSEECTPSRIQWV

In order of falling log2 fold change:
1. MAP2K3 isoform 3 (UniProt P46734)  0.123
2. KRR1 (UniProt Q13601)  0.093
3. MAP7D3 (UniProt Q8IWC1)  0.087
4. LTN1 isoform 3 (UniProt O94822)  0.075
5. MITD1 (UniProt Q8WV92)  0.058
6. KIF4A (UniProt O95239)  0.056
7. KPNA2 (UniProt P52292)  0.051
8. MAPK8 isoform 3 (UniProt P45983)  0.047
9. LARS2 (UniProt Q15031)  0.046
10. KIF14 (UniProt Q15058)  0.041
11. KIF15 (UniProt Q9NS87)  0.036
12. MRPL46 (UniProt Q9H2W6)  0.026
13. MFF isoform 2 (UniProt Q9GZY8)  0.022
14. KSR1 (UniProt Q8IVT5)  0.019
15. MARK3 (UniProt P27448)  0.016
16. KLC2 (UniProt Q9H0B6)  0.016
17. MCU (UniProt Q8NE86)  0.014
18. KIF11 (UniProt P52732)  0.014
19. LIMK2 isoform 3 (UniProt P53671)  0.013
20. MPP1 (UniProt Q00013)  0.012
21. KIFC1 (UniProt Q9BW19)  0.011
22. LYN (UniProt P07948)  0.007
23. MGST3 (UniProt O14880)  0.006
24. MAP4 (UniProt E7EVA0)  0.005
25. LYSMD3 (UniProt Q7Z3D4)  0.005
26. KPNA4 (UniProt O00629)  0
27. MAP3K4 (UniProt Q9Y6R4)  -0.001
28. LUZP1 (UniProt Q86V48)  -0.002
29. MCCC1 (UniProt Q96RQ3)  -0.004
30. MLH1 (UniProt P40692)  -0.006
31. LAP3 (UniProt P28838)  -0.009
32. LUC7L (UniProt Q9NQ29)  -0.01
33. MAT2B (UniProt Q9NZL9)  -0.013
34. MED16 (UniProt Q9Y2X0)  -0.018
35. MAPK3 (UniProt P27361)  -0.022
36. LIMS1 isoform 3 (UniProt P48059)  -0.023
37. METTL2A (UniProt Q96IZ6)  -0.025
38. METTL7A (UniProt Q9H8H3)  -0.033
39. MED8 isoform 2 (UniProt Q96G25)  -0.05
